Source: PubChem BioAssay (National Center for Advancing Translational Sciences (NCATS))
D1 potentiator = Potentiators of Human D1 Dopamine Receptor: qHTS; D(1A) dopamine receptor (Homo sapiens), P21728; HEK293 TREx D1 cells, calcium flux, dopamine EC20 potentiation; potentiation, % at 10 µM; hit rate 0.036% among 360,000; in the data active means potentiation above about 30%
Target sequence (P21728 whole entry, looked up): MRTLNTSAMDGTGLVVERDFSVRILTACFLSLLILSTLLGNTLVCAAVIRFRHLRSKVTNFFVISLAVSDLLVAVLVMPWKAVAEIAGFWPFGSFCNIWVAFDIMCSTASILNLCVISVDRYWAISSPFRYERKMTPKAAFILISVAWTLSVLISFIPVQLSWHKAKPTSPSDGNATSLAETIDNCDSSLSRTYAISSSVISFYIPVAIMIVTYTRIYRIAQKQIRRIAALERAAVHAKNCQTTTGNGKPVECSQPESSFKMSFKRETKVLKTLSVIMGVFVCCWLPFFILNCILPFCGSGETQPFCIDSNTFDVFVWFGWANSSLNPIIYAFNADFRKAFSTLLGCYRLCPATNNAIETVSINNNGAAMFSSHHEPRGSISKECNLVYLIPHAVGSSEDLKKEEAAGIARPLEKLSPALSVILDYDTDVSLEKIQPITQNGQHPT
D1 antag = Antagonist of Human D 1 Dopamine Receptor: qHTS. D(1A) dopamine receptor (Homo sapiens), P21728. HEK293 TREx D1 cells, calcium flux, dopamine EC80; active compounds read low. activity change, negative = inhibition, % at 10 µM. hit rate 3.2% among 360,000. AID 504652, 2011; in the data active means activity change below about -30%
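After overnight tetracycline induction at 30 C, force-coupled D1 HEK293 cells took up a no-wash calcium dye at room temperature. Compounds were added and monitored 180 s, and the response to EC80 dopamine was then recorded.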
D1 agonist = Allosteric Agonists of the Human D1 Dopamine Receptor: qHTS; activation, % at 2 µM; HEK293 T-REx D1 cells, calcium flux, agonist mode; hit rate 1% among 360,000
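Agonism was scored from calcium flux recorded over 180 s (1 read/s) after pintool compound addition, following a 10-cycle baseline. Cells were inducible force-coupled HEK293 TREx D1, plated overnight at 30 C and loaded with no-wash calcium dye.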
TRHR enhancer = qHTS for Small Molecule Agonists and Allosteric Enhancers of Human TRH Receptor: Primary Screen for Enhancers | enhancement, % at 2 µM | Thyrotropin-releasing hormone receptor (Homo sapiens), P34981 | hit rate 0.66% among 360,000 | TRHR cells, fluo-8 calcium fluorescence, EC20 TRH enhancement; in the data active means enhancement above about 30%
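TRHR-expressing cells loaded with fluo-8 calcium dye were read kinetically (ex 480/em 530) during compound addition, then stimulated with an EC20 of TRH (10 nM final). Enhancement of the Gq-mediated intracellular calcium response was scored.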
TRHR agonist = qHTS for Small Molecule Agonists and Allosteric Enhancers of Human TRH Receptor: Primary Screen for Agonists | activation, % at 2 µM | TRHR cells, calcium flux fluo-8, FDSS agonist mode | hit rate 0.18% among 360,000
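Fluo-8-loaded TRHR cells; 10 s baseline, compound added, kinetic Ca2+ fluorescence read 1/s, agonist mode.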
Large screens that a line does not name were inactive; ! = a repeat was not active. Most compounds without a hit are left out; they make up all but 4.7% or so of the library. Unless noted, no stated cut-off is given here; in the data, active means activation above about 30%; inactive means the rest.

Cn1c(=O)c(=O)n(C)c2cc(N3CCCC3)c(NC(=O)c3ccccc3Cl)cc21	none
Cc1ccc(CNCc2cc(Cl)ccc2O)cc1	D1 agonist 60
Cc1ccc(NC(=O)Cn2c(=O)ccc3cc(S(=O)(=O)N4CCCC4)ccc32)cc1C	none
CCN(Cc1ccccc1)S(=O)(=O)c1ccc(C(=O)N(CCCN(C)C)c2nc3c(F)cccc3s2)cc1	none
O=C(/C=C/c1ccc2c(c1)OCO2)NCCSCc1cccc(Cl)c1	D1 antag -31.5
O=C(NCCCn1ccnc1)c1cn(-c2ccccc2)nc1-c1ccccc1	D1 antag -83.4
O=C(Nc1cc(Cl)cc(Cl)c1)c1ccc(F)c(S(=O)(=O)N2CCc3ccccc32)c1	none
COc1ccc(OC)c(/C=C2\SC(=S)N(C(C(=O)O)c3ccccc3)C2=O)c1 (configuration not stated)	D1 agonist 35.1
O=C(CSc1nc(=O)[nH]c2c1CCCC2)Nc1cc(C(F)(F)F)cc(C(F)(F)F)c1	none
O=C(Nc1ccnn1C1CCN(Cc2ccc3nonc3c2)CC1)c1cccc(F)c1	D1 antag -39
CCOc1ccc(N/C(SC)=C(/C#N)C(N)=O)cc1	D1 antag -52
COc1cccc(CNC(=O)C2CCN(S(=O)(=O)c3cnc[nH]3)CC2)c1	D1 antag -39
CC(C)(C)OC(=O)Cc1nnc(C(C(=O)OCc2ccccc2)c2ccccc2)s1 (configuration not stated)	none
Cc1ccc(N2C(=O)CSC23C(=O)N(CC(=O)Nc2ccc(C)cc2C)c2ccccc23)cc1 (configuration not stated)	none
CCNC(=S)Nc1ccc(Cl)c(C(F)(F)F)c1	D1 antag -32.4
CC(C)(C)c1ccc(OCc2ccc(C(=O)Nc3cccnc3)o2)cc1	TRHR enhancer 38
Cc1cc(C)c(NC(=O)CCCOC(=O)C2=COCCO2)c(C)c1	none
CC1(C)Oc2ccc(C(=O)NN)cc2NC1=O	D1 antag -38.0
COc1ccc(-c2nc(-c3ccccc3OC)no2)cc1OC	D1 antag -36.1
CCCCn1c2nc3ccccc3nc2c2c(=O)n(CCC(C)C)cnc21	D1 antag -42
O=c1[nH]c2ccc(S(=O)(=O)N3CCN(S(=O)(=O)c4c(F)cccc4F)CC3)cc2[nH]c1=O	none
COc1ccc(NC(=O)CN2CCN(Cc3ccccc3)S2(=O)=O)c(OC)c1	none
CC(C)(C)C(=O)NN=C1CCC(c2ccccc2)CC1 (configuration not stated)	D1 antag -33.4
COC(=O)c1cc2oc(C)cc2n1Cc1ccc(C)cc1	none
CCOC(=O)N1CCN(CC(=O)Nc2c(C(=O)OC)[nH]c3ccc(Cl)cc23)CC1	none
O=C(COc1ccc2c3c(c(=O)oc2c1)CCCC3)NCCN1CCOCC1	none
Cc1cc(C)nc(/N=C(\N)Nc2cccc([N+](=O)[O-])c2)n1	D1 agonist 34
O=C(NCCc1ccc(O)cc1)c1ccc(Cl)cc1	D1 antag -32
O=C(CSc1cccc2cccnc12)N/N=C/c1ccc(F)cc1	D1 antag -49.9
Cc1ccccc1C(=O)Nc1c(C(=O)N(CCN(C)C)Cc2ccco2)oc2ccccc12	none
CC(C)NS(=O)(=O)c1ccc2nc(NC(=O)c3cncc(Br)c3)sc2c1	D1 antag -52.2
O=C(CN1C(=O)CCc2cc(S(=O)(=O)N3CCOCC3)ccc21)NCc1ccc(Cl)cc1	none
COc1ccc(S(=O)(=O)NCCS(=O)(=O)N2CCN(c3ccccc3)CC2)cc1OC	none
COc1cc(/C=C2\SC(=S)N(CC(=O)NC(C)(C)C)C2=O)cc(OC)c1OC	D1 antag -61.2
Cc1ccccc1C(=O)Nc1nnc(S(=O)(=O)N(C)Cc2ccc(Cl)cc2)s1	D1 antag -31, TRHR enhancer 43
CCOC(=O)c1c(NC(=O)c2cc3ccccc3c(=O)o2)sc2c1CCCC2	none
COc1ccccc1Oc1ccc2c(c1)C(=O)N(c1cccc3ncccc13)C2=O	D1 antag -34.5
O=C(c1ccco1)N1CCN(c2nc(-c3ccc(F)cc3)cs2)CC1	D1 antag -42
CCCc1cc(NCCCN(C)C)n2c(nc3ccccc32)c1C#N	D1 antag -38.0
COCCN1CCn2c(nc3cc(NC(C)=O)ccc32)C1	none
COC(=O)c1ccc(NC(=O)CN2C(=O)C3C4C=CC(C4)C3C2=O)cc1 (configuration not stated)	none
Cc1cc(Cl)ccc1NC(=O)CS(=O)(=O)c1cccc2nsnc12	none
O=C1OC(CO)CN1Cc1ccccc1 (configuration not stated)	D1 antag -40
Cc1nc(-c2noc(-c3ccc(Cl)cc3)n2)c(C(F)(F)F)o1	none
CCC1CN(C(=O)NCc2ccc(F)cc2)c2cc(Cl)ccc2O1 (configuration not stated)	none
Cc1ccc(NC(=O)C2CCN(S(=O)(=O)c3ccc4c(c3)OCCCO4)CC2)nc1	D1 antag -33.0
CCOC(=O)c1c(CSc2ccc(CC)cc2)oc2ccc(O)c(CN(C)C)c12	D1 agonist 45
CCOC(=O)c1ccc(NC(=O)C2C3CCCCC32)cc1 (configuration not stated)	none
CCn1c2ccccc2c2cc(NC(=O)c3cc(C)on3)ccc21	D1 antag -45.1
COc1cccc(C(C(=O)NCc2ccccc2)N(C(=O)Cn2nnc3ccccc32)c2cccc(C(C)=O)c2)c1 (configuration not stated)	none
CN(C)c1ccc(CNC(=O)CCn2c(=O)c3cccn3c3ccc(F)cc32)cc1	D1 antag -30
CCc1ccc(CNC(=O)CCCN2C(=O)c3cccnc3Oc3ccc(Cl)cc32)cc1	none
Cc1ccc2sc(N(CCN(C)C)C(=O)c3ccc4ccccc4c3)nc2c1C	none
O=C1CC(c2ccccc2C(F)(F)F)c2c(c3ccccc3[nH]c2=O)O1 (configuration not stated)	none
O=C(CN1CCCN(S(=O)(=O)c2ccc(Br)cc2)CC1)Nc1ccc2c(c1)OCO2	D1 antag -49.2
Cc1ccc(OCC(=O)Nc2cccc(-c3nc4ccccc4s3)c2)cc1	none
Clc1ccc(C2=Nn3c(nnc3-c3n[nH]c4c3CCC4)SC2)cc1Cl	TRHR enhancer 35.5
CC(C)c1ccc(CNCCSc2nnnn2-c2ccccc2)cc1	D1 agonist 55.7
COc1cc(NC(=O)NCCN2CCN(c3ccc(Cl)cc3)CC2)ccc1C	D1 agonist 63.9
O=Cc1sc(N2CCOCC2)nc1-c1ccccc1	none (no result: D1 antag)
